The text below walks through data of PubChem BioAssay AID1671190 (National Center for Advancing Translational Sciences (NCATS), 2021).

Hit rate of the full screen: of about 580,000 compounds, about 6,100 (1.1%) were called active. Not shown: some 15% with an inconclusive outcome. Many of the other results were omitted from the sample, so actives are more common in it than they were. Values without a mark were called inactive. Calls come from the whole dose curve; as a rule, active = well fitted inhibition curve with a large enough effect; inconclusive = small, poorly fitted or top-dose-only effect, or another doubt; inactive = no such curve, though single readings can be large or run the other way.
% is set by controls: 0 for no effect and ±100 for the full control effect; potency is the fitted concentration of half-maximal effect.

Chain of Polyunsaturated fatty acid lipoxygenase ALOX12 (Homo sapiens) (P18054 whole entry, looked up): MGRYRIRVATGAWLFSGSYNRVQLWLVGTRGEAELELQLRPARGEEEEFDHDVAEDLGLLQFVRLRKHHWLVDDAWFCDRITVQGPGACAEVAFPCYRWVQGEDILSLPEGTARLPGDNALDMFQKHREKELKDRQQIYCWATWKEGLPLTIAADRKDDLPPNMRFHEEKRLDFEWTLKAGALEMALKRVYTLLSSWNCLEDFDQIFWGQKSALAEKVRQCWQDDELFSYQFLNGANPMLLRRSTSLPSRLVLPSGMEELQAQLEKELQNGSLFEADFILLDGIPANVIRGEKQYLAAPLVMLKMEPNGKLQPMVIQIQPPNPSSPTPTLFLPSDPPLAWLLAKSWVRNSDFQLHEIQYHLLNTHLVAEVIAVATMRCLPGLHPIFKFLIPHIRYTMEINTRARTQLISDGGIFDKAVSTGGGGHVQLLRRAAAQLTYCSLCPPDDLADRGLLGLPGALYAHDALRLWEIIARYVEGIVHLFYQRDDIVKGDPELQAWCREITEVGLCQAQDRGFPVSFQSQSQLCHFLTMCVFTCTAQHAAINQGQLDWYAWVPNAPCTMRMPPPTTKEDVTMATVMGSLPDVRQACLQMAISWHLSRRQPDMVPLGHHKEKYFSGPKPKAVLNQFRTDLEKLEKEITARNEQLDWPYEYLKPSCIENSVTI

This test addresses Polyunsaturated fatty acid lipoxygenase ALOX12 (Homo sapiens) (UniProt P18054). Description: Primary qHTS assay for inhibitors of human arachidonate 12S-lipoxygenase (ALOX12): Round 2. The following applies: purified 12hLO, xylenol orange hydroperoxide absorbance; series mostly up to 108 µM; activity change, negative = inhibition: at the top concentration. From the text: Assay Provider: Theodore R. Holman Ph.D. University of California, Santa Cruz, California Human lipoxygenase 12hLO is a member of the closely related lipoxygenase family of enzymes which catalyze the site-specific oxidation of arachidonic acid to various hormone precursor molecules and as such is a candidate for drug development in a variety of disease areas, such as cancer and inflammation. Inhibition of 12hLO activity was screened by utilizing arachidonic acid as a substrate. The extent of hydroperoxide product formation was measured by a secondary chromogenic reaction in which xylenol orange (XO, Sigma-Aldrich, cat. number 39,818-7) reacts with the ferric ions produced from the reaction between the hydroperoxide and ferrous ions. The Fe (III)-XO complex is characterized with red-shifted absorbance at 560 nm. A purified preparation of human 12hLO was supplied by Dr. Holman laboratory, University of California, Santa Cruz.
PROTOCOL TABLE SEQUENCE No. (e.g., 1, 2, 3, etc.); […] (e.g., Cells, Incubation, Reagent, etc.); VALUE; DESCRIPTION 1; Enzyme; 3 uL; 150 nM 12hLO enzyme solution dispensed in 1536-well Greiner black, clear bottom plates. 2; Compound; 23 nL; compounds and controls were added. 3; Incubate; 15 min; room temperature. 4; Substrate; 1 uL; 40 uM arachidonic acid (final concentration). 5; Incubate; 30 min; room temperature. 6; Reagent; 4 uL; Fe-XO solution was added to each well. 7; Incubation; 30 min; room temperature 8; Detector; absorbance; Read 1 at 405 nm absorbance using ViewLux (Perkin-Elmer) CCD imager. 9; Detector; absorbance; Read 2 at 573 nm absorbance using ViewLux (Perkin-Elmer) CCD imager. NOTES (numbers refer to sequence above) 1; 150 nM 12hLO (final concentration) in buffer solution (25 mM Hepes, 0.01% Triton X-100, pH 7.0) was dispensed in columns 1, 2, 5-48. Column 1 is neutral (100% activity). Buffer only was dispensed in columns 3 and 4 as no enzyme negative controls. The plates were covered with metal lids with gas-exchange holes. 2; Compounds were pin transferred via a Kalypsys Pin Tool (Wako USA) in column 5-48. Control compound was transferred in column 2, titration of nordihydroguaiaretic acid (NDGA, Sigma-Aldrich, N5023) with top concentration of 20 mM in DMSO then 1:3 dilution in duplicate. Dilution factor of 23 nL into 4 uL final assay volume. 3; Covered assay plates were incubated for 15 min at room temperature. 4; Substrate was added to start the reaction; 40 uM arachidonic acid (Sigma-Aldrich, St. Louis, MO) was dispensed throughout the plate. 6; Chromogenic detection reagent solution (divalent iron/xylenol orange, Fe-XO) was added to each well: 200 uM xylenol orange, 300 uM ferrous ammonium sulfate prepared freshly in 50 mM sulfuric acid. 8, 9; Two absorbance readouts were obtained at 405 nm and at 573 nm using a ViewLux high-throughput CCD plate imager (Perkin-Elmer). The 573 to 405 (Read 2 / Read 1) absorbance ratio was used to compute reaction progress.
In general terms: In qHTS, concentration-response curves come from the screen itself.
`CCS(=O)(=O)N(C)CCCNC(=O)c1cn(C)c2ccccc12`: the “activity change, negative = inhibition” value was 13.5%.

Take `COc1ccc(C2C3=C(CCCC3=O)N(CC(=O)O)C3=C2C(=O)CCC3)cc1`: the Potency was 10 µM (active). Same read-out and setting: to `O=C(NC(=S)Nc1ccc(S(=O)(=O)Nc2ncccn2)cc1)c1cccc(Br)c1` belongs 20 µM (active). For `Cc1ccc(CN(CC(=O)NCC2CCCO2)C2CC2)cc1` (stereo unspecified), the “activity change, negative = inhibition” value is -1.52%. On the same count and under the same terms, under `CCN(c1ccc(Cl)cc1)S(=O)(=O)c1nnc(NC(=O)c2ccco2)s1` stands -23.8%. Still for that read-out and setting: under `CC(C)(C)c1ccc2c(c1)OCCOCCOCCOc1ccc(C(C)(C)C)cc1OCCOCCOCCO2` stands -22.8%; under `CCCCCOc1ccc2c(C)c(CCC(C)C)c(=O)oc2c1`, -5.84%; under `CC1CCCN(CC(=O)Nc2oc3ccccc3c(=O)c2-c2ccccc2)C1` (stereo unspecified), 53.9%. On the same count and under the same terms, under `COc1ccc(OC)c(NC(=O)/C=C/c2ccc(C)o2)c1` stands -4.21%; under `COC(=O)C1CCCCN1S(=O)(=O)c1cc(Cl)ccc1Cl` (stereo unspecified), 8.51%.

For `CCOc1cc2cc(C(=O)c3cc(C)ccc3O)cnc2cc1OCC`, the “activity change, negative = inhibition” value was -39.3%. Still for that read-out and setting: to `OC1CC([C@@H](Cc2ccccn2)NC2CCC3(CCNCC3)CC2)C1` (stereo partly specified) belongs -5.73%. As for `COc1cc(C2CC(=O)Nc3nc(-c4ccccc4)[nH]c(=O)c32)ccc1OCc1ccc(F)cc1` (stereo unspecified), the “activity change, negative = inhibition” value was 5.03%.

In the case of `O=C(NN=Cc1ccco1)C(=O)Nc1ccc(Cl)c([N+](=O)[O-])c1`, the “activity change, negative = inhibition” value is 20.7%. For `CC(=O)N1CCN(C(=O)Cn2c(-c3ccccc3)cc3ccccc32)CC1`, the “activity change, negative = inhibition” value was -56.7%. Take `Clc1ccccc1CSc1nnc(-c2ccco2)c(-c2ccco2)n1`: the Potency was 3.55 µM (active).

On to `CCCNC(=O)CC1COCCN1C(=O)CCc1c(C)nc(=O)[nH]c1C` (stereo unspecified), for which the “activity change, negative = inhibition” value was 4.55%. Turning to `COc1ccc(C2CC(=O)c3cnc4c(c3C2)c(=O)[nH]c(=O)n4CCC(C)C)cc1` (stereo unspecified), the “activity change, negative = inhibition” value was -3.93%. On the same count and under the same terms, to `CSc1ccc(/C=N/N2CCN(Cc3ccccc3Cl)CC2)cc1` belongs -1.35%; to `O=c1onc(-c2cccs2)n1Cc1ccccc1`, 0%; to `Cc1cccc(-c2cc(C(=O)NCC3CCCO3)c3ccccc3n2)c1` (stereo unspecified), -41.8%. The same measure, in the same setting: to `O=C1CC(NCc2ccoc2)CN1CCc1cccc(Cl)c1` (stereo unspecified) belongs 38.5%. Take `Cc1ccccc1NC(=O)c1cc2cc([N+](=O)[O-])ccc2oc1=O`: the “activity change, negative = inhibition” value is 14.5%. `CNC(=O)C(=O)NC1CC(C)(C)NC(C)(C)C1`: the “activity change, negative = inhibition” value is 12.8%.

As for `CC1=C[C@@H](CNCC(C)C)[C@H](C(C)C)C[C@H]1Cc1nc2c(C)cccc2[nH]1`, the “activity change, negative = inhibition” value is 14.2% [at 176 µM]. Take `CCC1(CC)Cc2ccccc2-c2nc(CCl)[nH]c(=O)c21`: the Potency is 7.08 µM (active). As to `CSCC[C@@H](NC(=O)C(c1ccccc1)c1ccccc1)C(=O)O`, the “activity change, negative = inhibition” value is -10.3%.

Consider `COc1cc(/C=C/c2nc3ccccc3s2)ccc1OC(F)F`, for which the “activity change, negative = inhibition” value was 3.41%. For `O=C(Cc1cccc2ccccc12)NCCc1cccc2cccnc12`, the “activity change, negative = inhibition” value was 18.3%. On the same count and under the same terms, under `CCCc1nc2c(-c3ccc(Cl)cc3)c(C)[nH]n2c(=O)c1Cl` stands -11.8%. For `CCC(=C/c1sc2ccc3ccccc3c2[n+]1C)/C=C1\Sc2ccc3ccccc3c2N1C`, the Potency is 39.8 µM (active). The same measure, in the same setting: under `COc1ccc(-n2c(-c3ccc(OC)c(OC)c3)n[nH]c2=S)cc1` stands 17.8 µM (active). Take `CCOC(=O)CSc1nnc(NC(=O)C2CC(=O)N(c3ccc(F)cc3)C2)s1` (stereo unspecified): the Potency is 39.8 µM (active).

`Cc1nc2cc(NC(=O)C3CC(=O)N(CC4CC4)C3)ccc2o1` (stereo unspecified): the “activity change, negative = inhibition” value is 0.248%.

In the case of `O=C(NCCC(=O)N1CCn2nc(C(=O)O)cc2C1)c1ccc(F)cc1`, the “activity change, negative = inhibition” value is 4.72%.

Consider `O=C(NC1CC1)c1ccccc1OCC1CCCN(Cc2ccncc2F)C1` (stereo unspecified), for which the “activity change, negative = inhibition” value is 57.2%. For the compound `CCCNC(=O)N1CCC(N(C)C2CCOCC2)CC1`, the “activity change, negative = inhibition” value is 63.3%.

As to `CN1Cc2ncnc(NCc3cccs3)c2CN(c2ccccc2)C1=O`, the “activity change, negative = inhibition” value was -6.3%. On to `O=C(C[C@@H]1CCNC[C@@H]1Cc1cc(-c2ccc(F)cc2)on1)NCCN1CCOCC1`, for which the “activity change, negative = inhibition” value was 10.7% [at 176 µM].

Take `O=C(OC12CC3CC(CC(C3)C1)C2)c1ccc(NCc2cc(O)ccc2O)cc1`: the Potency is 31.6 µM (active).

Regarding `Cc1nc(C)c(-c2csc(NCCc3ccccc3)n2)s1`, the Potency is 5.01 µM (active). Consider `O=C(c1ccc2c(c1)OCO2)N1CCC2(CC1)NC(=O)N(c1ccccc1)N2`, for which the Potency is 5.01 µM (active). `COc1cccc(C(=O)Nc2ccc3oc(C)nc3c2)c1`: the “activity change, negative = inhibition” value was 16.5%. The same measure, in the same setting: to `CCCc1nc(C#N)c(N2CCN(c3ccccc3)CC2)o1` belongs -22.7%; to `CCC1CCCCN1C(=O)Cn1cccc1-c1nc(-c2ccc(F)cc2)no1` (stereo unspecified), 6.64%; to `CCCc1noc(CN2CCN(c3cc(C)nc(C(C)C)n3)CC2)n1`, 6.23%.

As to `Cc1nc(C)c(C(=O)N2CCC(N3C(=O)C4(CCCC4)C3c3ccccc3)CC2)s1` (stereo unspecified), the “activity change, negative = inhibition” value is 58%.

Regarding `O=C1CC(c2ccc(C(F)(F)F)cc2)c2sc(C(=O)O)c(-c3ccccc3)c2N1` (stereo unspecified), the “activity change, negative = inhibition” value was -20.3%.

As for `CCCOc1cccc(-c2cc(C(=O)OC)c3ccccc3n2)c1`, the “activity change, negative = inhibition” value is 4.79%. The same measure, in the same setting: to `COc1ccc(OCCSC(C)C(N)=O)cc1` (stereo unspecified) belongs 0.76%; to `COc1ccc(CCN2C(=O)c3[nH]nc(-c4ccccc4O)c3C2c2ccc(C)cc2)cc1OC` (stereo unspecified), -5.81%. Still for that read-out and setting: under `CCc1nnsc1C(=O)N(C)CCOc1ccccc1` stands -7.12%; under `CCCn1c(=O)c2c(C(F)(F)F)cc(-c3cccs3)nc2n(CCC)c1=O`, -9.97%; under `Cc1cc2cc(-c3c(C)noc3C)nc(NCc3cccnc3)c2o1`, 42.9% [at 176 µM]. In the case of `O=C(COc1ccc(Cl)cc1Cl)NCCCNC(=O)c1cnccn1`, the “activity change, negative = inhibition” value was 0.217%. Still for that read-out and setting: under `CCN(CC1COc2ccccc2O1)S(=O)(=O)N1CCOCC1` (stereo unspecified) stands 8.61%; under `CC(C)(C)NC(=O)C(Sc1ccccc1)c1ccccc1` (stereo unspecified), -8.61%. `NC(=O)CN1C(=O)C(O)(CC(=O)c2ccc3c(c2)OCO3)c2ccccc21` (stereo unspecified): the “activity change, negative = inhibition” value was -0.761%. Still for that read-out and setting: under `COc1ccc(-c2c(C)c3ccc(O)c(CN4CCCC4)c3oc2=O)cc1OC` stands -10.4%; under `CCc1ccc(NC(=O)N2CCCC(Cn3cnc4cccnc43)C2)cc1` (stereo unspecified), 45.4%. Turning to `COc1cc(Cl)c(C)cc1NC(=O)[C@@H]1CCCN1C(=O)c1cccs1`, the “activity change, negative = inhibition” value is 0.484%.

In the case of `Cc1cccc(NC(=S)NCCc2ccc(F)cc2)c1C`, the Potency was 39.8 µM (active). Regarding `O=C(Cc1ccc(Cl)cc1)Oc1ccc2ccccc2c1`, the “activity change, negative = inhibition” value is 23.8%. On the same count and under the same terms, to `O=C(Cn1nc(C(=O)O)c2ccccc2c1=O)Nc1cc(F)ccc1F` belongs -13.9%; to `COc1cccc(-c2nc3nc(C)cc(C)n3c2NC2CCCCC2)c1`, -25%.

Consider `CCN(CC)CCCCNc1ncc2c(n1)N(C)C(=O)N(c1c(Cl)c(OC)cc(OC)c1Cl)C2`, for which the Potency was 34.3 µM (active).
